Results with a measured potency or affinity are listed apart. Results filed as inconclusive are left out. Activity calls are given as the source filed them. Unless noted, no rule for the calls is given here.
Tests used:
[1] = RMG-1 ovarian cancer cell viability loss – cherry-pick, dose response (AID 687029;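 active = signal drop whose fitted half-maximal concentration is at most twice the top valid dose, in every test run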;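 also: cells exposed to compound for 96 hours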)
[2] = IOSE-T80 viability loss, PAX8-independent line – cell-based, cherry-pick, selectivity assay for PAX8 inhibitor project, dose response (AID 687032;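 active = fitted half-maximal concentration for viability loss no higher than twice the top valid dose, in every repeat run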;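 also: cells exposed to compound for 96 h before reading; 0% = neutral control wells and -100% = 2 µM mitoxantrone kill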)
[3] = CMV-driven luciferase expression suppression in HEK293 – cell-based, luminescence, dry powder, counter-screen for Pax8 inhibitor project, dose response (AID 743020;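 active = signal-lowering compounds whose fitted half-maximal concentration is at or below twice the top tested dose in every run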;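 also: HEK293 cells stably expressing the CMV luciferase reporter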)
[4] = general cell-killing toxicity readout – plate reader, dry powder samples, cytotoxicity control for PAX8 inhibitor project, dose response (AID 743021)
[5] = IGROV1 cell killing – plate reader, dry powder samples, PAX8 inhibitor project, dose response (AID 743043);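 also: more negative means fewer viable cells or more cytotoxicity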
[6] = OVCAR-3 cell viability loss – plate reader, dry powder samples, PAX8 inhibitor project, dose response (AID 743044); details: max activity: at 35 µM, active compounds read low unless noted
[7] = toxicity toward immortalized ovarian surface epithelium – cell-based, plate reader, dry powder samples, cytotoxicity control for PAX8 inhibitor project, dose response (AID 743045);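 also: 0% = neutral control median and -100% = positive control median; more negative values mean more cell killing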
[8] = A2780 cell killing – plate reader, dry powder samples, cytotoxicity control, dose response (AID 743046);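 also: 0% = neutral control wells and -100% = cytotoxic reference compound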
[9] = OVCAR8 cell viability loss – plate reader, dry powder samples, PAX8 project, dose response (AID 743197)

C[C@H](CO)N1C[C@H](C)[C@@H](CN(C)Cc2ccc(Oc3ccccc3)cc2)OCc2ccccc2-c2c(n(C)c3ccccc23)C1=O
inactive: outcome [1] | outcome [2] | outcome [3] | outcome [4] | outcome [5] | max activity [6] 1.33% | outcome [7] | outcome [8] | outcome [9]

C[C@@H]1CN([C@H](C)CO)C(=O)c2cc(NC(=O)Nc3ccc(C(F)(F)F)cc3)ccc2O[C@@H](C)CCCCO[C@H]1CN(C)Cc1ccc(Cl)c(Cl)c1
inactive: outcome [1] | outcome [2] | outcome [3] | outcome [4] | outcome [5] | max activity [6] 8.01% [at 8 µM, active compounds read low] | outcome [7] | outcome [8] | outcome [9]

Cc1ccc(S(=O)(=O)N(C)C[C@H]2Oc3c(NC(=O)Nc4ccc(F)cc4)cccc3C(=O)N([C@@H](C)CO)C[C@H]2C)cc1
inactive: outcome [1] | outcome [2] | outcome [3] | outcome [4] | outcome [5] | max activity [6] -10.2% | outcome [7] | outcome [8] | outcome [9]

COc1cccc(S(=O)(=O)N(C)C[C@@H]2Oc3cc(C4=CCCCC4)ccc3S(=O)(=O)N([C@@H](C)CO)C[C@H]2C)c1
inactive: outcome [1] | outcome [2] | outcome [3] | outcome [4] | outcome [5] | max activity [6] -34.5% [at 0.5 µM, active compounds read low] | outcome [7] | outcome [8]

O=C(C[C@@H]1C[C@H]2c3cc(NC(=O)C4CCOCC4)ccc3O[C@H]2[C@H](CO)O1)NCc1ccc(Oc2ccccc2)cc1
inactive: outcome [1] | outcome [2] | outcome [3] | outcome [4] | outcome [5] | max activity [6] -20% [at 8 µM, active compounds read low] | outcome [7] | outcome [8] | outcome [9]

C[C@@H]1CN([C@H](C)CO)C(=O)c2cc(NS(=O)(=O)c3ccc(F)cc3)ccc2O[C@@H]1CN(C)Cc1ccc(C(F)(F)F)cc1
inactive: outcome [1] | outcome [2] | outcome [3] | outcome [4] | outcome [5] | max activity [6] -4.85% | outcome [7] | outcome [8] | outcome [9]

C[C@@H]1CN([C@@H](C)CO)C(=O)c2cc(NC(=O)Nc3ccc(C(F)(F)F)cc3)ccc2O[C@@H](C)CCCCO[C@@H]1CN(C)Cc1ccccc1
inactive: outcome [1] | outcome [2] | outcome [3] | outcome [4] | outcome [5] | max activity [6] -20.5% [at 16 µM, active compounds read low] | outcome [7] | outcome [8]

COc1ccc(S(=O)(=O)Nc2ccc3c(c2)CC(=O)N([C@@H](C)CO)C[C@@H](C)[C@H](CN(C)Cc2ccc(-c4ccccc4)cc2)O3)cc1
inactive: outcome [1] | outcome [2] | outcome [3] | outcome [4] | outcome [5] | max activity [6] 35.7% [at 1 µM, active compounds read low] | outcome [7] | outcome [8] | outcome [9]

C[C@@H]1CCCCO[C@@H](CN(C)Cc2ccc(Cl)c(Cl)c2)[C@H](C)CN([C@H](C)CO)C(=O)c2cc(NC(=O)Nc3ccccc3)ccc2O1
inactive: outcome [1] | outcome [2] | outcome [3] | outcome [4] | outcome [5] | max activity [6] 13.2% [at 0.5 µM, active compounds read low] | outcome [7] | outcome [8] | outcome [9]

C[C@@H]1CN([C@@H](C)CO)C(=O)Cc2cc(NC(=O)Nc3ccc(F)cc3)ccc2O[C@H]1CN(C)CC1CCCCC1
inactive: outcome [1] | outcome [2] | outcome [3] | outcome [4] | outcome [5] | max activity [6] 14.9% [at 2.1 µM, active compounds read low] | outcome [7] | outcome [8] | outcome [9]

C[C@H](O)C#Cc1ccc2c(c1)O[C@@H](CN(C)Cc1ccc(-c3ccccc3)cc1)[C@@H](C)CN([C@@H](C)CO)S2(=O)=O
inactive: outcome [1] | outcome [2] | outcome [3] | outcome [4] | outcome [5] | max activity [6] -22.5% | outcome [7] | outcome [8]

C[C@H](CO)N1C[C@H](C)[C@H](CN(C)Cc2ccc(Cl)c(Cl)c2)OCCCC[C@H](C)Oc2ccc(NC(=O)NC3CCCCC3)cc2C1=O
inactive: outcome [1] | outcome [2] | outcome [3] | outcome [4] | outcome [5] | max activity [6] -2.95% | outcome [7] | outcome [8] | outcome [9]

C[C@@H]1CCCCO[C@H](CN(C)Cc2ccc(C(F)(F)F)cc2)[C@@H](C)CN([C@@H](C)CO)C(=O)c2cc(NS(=O)(=O)c3ccccc3)ccc2O1
inactive: outcome [1] | outcome [2] | outcome [3] | outcome [4] | outcome [5] | max activity [6] -9.99% | outcome [7] | outcome [8]

C[C@H]1CCCCO[C@H](CN(C)Cc2ccc(Cl)c(Cl)c2)[C@@H](C)CN([C@@H](C)CO)C(=O)c2cc(NC(=O)Nc3ccccc3)ccc2O1
inactive: outcome [1] | outcome [2] | outcome [3] | outcome [4] | outcome [5] | max activity [6] -18.6% | outcome [7] | outcome [8]

CN1c2ccc(-c3ccc(C#N)cc3)cc2[C@@H]2[C@@H](CCN2C(=O)NC2CCCCC2)[C@@H]1CO
inactive: outcome [1] | outcome [2] | outcome [3] | outcome [4] | outcome [5] | max activity [6] -6.17% [at 4.2 µM, active compounds read low] | outcome [7] | outcome [8] | outcome [9]

CN1c2ccc(C3=CCCCC3)cc2[C@H]2[C@H](CCN2C(=O)NC2CCCCC2)[C@@H]1CO
inactive: outcome [1] | outcome [2] | outcome [3] | outcome [4] | outcome [5] | max activity [6] 17.4% [at 0.56 µM, active compounds read low] | outcome [7] | outcome [8]

C[C@@H]1CCCCO[C@@H](CN(C)C(=O)Nc2ccccc2)[C@H](C)CN([C@H](C)CO)C(=O)c2cc(NC(=O)Nc3ccc(C(F)(F)F)cc3)ccc2O1
inactive: outcome [1] | outcome [2] | activity change, negative = inhibition [3] 5.92% [at 8 µM] | outcome [4] | outcome [5] | max activity [6] 33.8% [at 16 µM, active compounds read low] | outcome [7] | outcome [8] | outcome [9]

COc1cccc(S(=O)(=O)N(C)C[C@@H]2OCc3ccccc3-c3c(n(C)c4ccccc34)C(=O)N([C@@H](C)CO)C[C@@H]2C)c1
inactive: outcome [1] | outcome [2] | outcome [3] | outcome [4] | outcome [5] | max activity [6] 23.2% [at 2.1 µM, active compounds read low] | outcome [7] | outcome [8]

C[C@H]1CCCCO[C@@H](CN(C)S(=O)(=O)c2cccs2)[C@@H](C)CN([C@@H](C)CO)C(=O)c2cc(NC(=O)NC3CCCCC3)ccc2O1
inactive: outcome [1] | outcome [2] | outcome [3] | outcome [4] | outcome [5] | max activity [6] -5.85% [at 8 µM, active compounds read low] | outcome [7] | outcome [8] | outcome [9]

Cc1ccc(S(=O)(=O)N(C)C[C@@H]2Oc3c(NC(=O)c4ccc(-c5nccs5)cc4)cccc3C(=O)N([C@@H](C)CO)C[C@@H]2C)cc1
inactive: outcome [1] | outcome [2] | outcome [3] | outcome [4] | outcome [5] | max activity [6] 61.7% [at 0.26 µM, active compounds read low] | outcome [7] | outcome [8] | outcome [9]

C[C@H](CO)N1C[C@H](C)[C@@H](CN(C)C(=O)Nc2ccc(F)cc2)OCc2ccccc2-c2c(n(C)c3ccccc23)C1=O
inactive: outcome [1] | outcome [2] | outcome [3] | outcome [4] | outcome [5] | max activity [6] 31.5% | outcome [7] | outcome [8] | outcome [9]

COc1ccc(-c2ccc3c(c2)[C@@H]2[C@@H](CCN2C(=O)C2CCCC2)[C@H](CO)N3C)cc1
inactive: outcome [1] | outcome [2] | outcome [3] | outcome [4] | outcome [5] | max activity [6] -19.3% [at 18 µM, active compounds read low] | outcome [7] | outcome [8]

C[C@@H]1CCCCO[C@H](CN(C)C(=O)C2CCCCC2)[C@@H](C)CN([C@@H](C)CO)C(=O)c2cc(NC(=O)Nc3ccccc3)ccc2O1
inactive: outcome [1] | outcome [2] | outcome [3] | outcome [4] | outcome [5] | max activity [6] 37.9% [at 1 µM, active compounds read low] | outcome [7] | outcome [8] | outcome [9]

COc1ccc(CN(C)C[C@@H]2OCCCC[C@H](C)Oc3ccc(NC(=O)Nc4cccc5ccccc45)cc3C(=O)N([C@H](C)CO)C[C@H]2C)cc1
inactive: outcome [1] | outcome [2] | outcome [3] | outcome [4] | outcome [5] | max activity [6] -16.9% | outcome [7] | outcome [8]

C[C@@H]1CCCCO[C@@H](CN(C)S(=O)(=O)c2cccs2)[C@H](C)CN([C@H](C)CO)C(=O)c2cc(NC(=O)Nc3ccc(C(F)(F)F)cc3)ccc2O1
inactive: outcome [1] | outcome [2] | outcome [3] | outcome [4] | outcome [5] | max activity [6] 9.36% [at 2.1 µM, active compounds read low] | outcome [7] | outcome [8]

C[C@@H]1CN([C@@H](C)CO)C(=O)c2c(c3ccccc3n2C)-c2ccccc2CO[C@H]1CN(C)S(=O)(=O)c1cccc(F)c1
inactive: outcome [1] | outcome [2] | outcome [3] | outcome [4] | outcome [5] | max activity [6] -19.9% [at 16 µM, active compounds read low] | outcome [7] | outcome [8]

C[C@H]1CN([C@@H](C)CO)C(=O)CCCn2nncc2CO[C@@H]1CN(C)C(=O)Nc1ccc(-c2cccs2)cc1
inactive: outcome [1] | outcome [2] | outcome [3] | outcome [4] | outcome [5] | max activity [6] -29.9% | outcome [7] | outcome [8] | outcome [9]

COc1ccccc1-c1ccc2c(c1)O[C@H](CN(C)Cc1ccc3c(c1)OCO3)[C@H](C)CN([C@@H](C)CO)S2(=O)=O
inactive: outcome [1] | outcome [2] | outcome [3] | outcome [4] | outcome [5] | max activity [6] 20.4% [at 4.2 µM, active compounds read low] | outcome [7] | outcome [8] | outcome [9]

C[C@@H]1CN([C@H](C)CO)S(=O)(=O)c2ccc(C#Cc3ccncc3)cc2O[C@H]1CN(C)C(=O)Nc1ccc2c(c1)OCO2
inactive: outcome [1] | outcome [2] | outcome [3] | outcome [4] | outcome [5] | max activity [6] -26.8% [at 16 µM, active compounds read low] | outcome [7] | outcome [8] | outcome [9]

C[C@@H]1CN([C@@H](C)CO)C(=O)c2cc(NC(=O)Nc3ccc4c(c3)OCO4)ccc2O[C@@H]1CN(C)C(=O)Nc1ccc(C(F)(F)F)cc1
inactive: outcome [1] | outcome [2] | outcome [3] | outcome [4] | outcome [5] | max activity [6] 51.3% [at 0.26 µM, active compounds read low] | outcome [7] | outcome [8] | outcome [9]
